Laboratory results from PubChem BioAssay AID1159580 (chemical genetic matrix, 2015).
“And” between values parts separate entries of the source, which are not always exact repeats. Equal values may be shown once. Among all 5,500 compounds or so, about 2,000 (36%) were called active. Inconclusive results (about 18%) are left out. No stated cut-off is given here; in the data, active means normalized growth mostly below about 0.91 (no sharp cut-off); inconclusive means no clear call, values can overlap the other calls; inactive means mostly above about 0.92. The list shows a part of the results.

Assay: chemical genetic growth profiling, strain panel (AID 1159580);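 further: tested at 20 µM; growth read once vehicle control cultures reached saturation at 30 °C; 1 = growth at the plate median or of vehicle wells; lower values mean less growth of the strain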
Details: S. cerevisiae deletion strains, growth OD

Measured: normalized growth

NC(=O)N1c2ccccc2CC(=O)c2ccccc21
inactive: locus YAL013W, strain DEP1, hits give low values 0.996 | locus YAL021C, strain ccr4, hits give low values 0.991 | locus YAL026C, strain drs2, hits give low values 0.998 | locus YAL030W, strain snc1, hits give low values 0.993 | locus YBL061C, strain skt5, hits give low values 0.994 | locus YBR009C, strain hhf1, hits give low values 0.942 | locus YBR021W, strain FUR4, hits give low values 0.969 | locus YBR023C, strain chs3, hits give low values 1 | locus YBR171W, strain sec66, hits give low values 0.989 | locus YBR229C, strain ROT2, hits give low values 0.993 | locus YBR231C, strain swc5, hits give low values 0.974 | locus YBR279W, strain paf1, hits give low values 0.99 | locus YCL011C, strain gbp2, hits give low values 0.991 | locus YCL016C, strain dcc1, hits give low values 1.01 | locus YCL029C, strain bik1, hits give low values 0.978 | locus YCL069W, strain vba3, hits give low values 0.956 | locus YCR088W, strain abp1, hits give low values 0.976 | locus YDL005C, strain med2, hits give low values 0.971 | locus YDL035C, strain GPR1, hits give low values 0.996 | locus YDL040C, strain nat1, hits give low values 0.992 | locus YDL074C, strain BRE1, hits give low values 1.03 | locus YDL101C, strain DUN1, hits give low values 0.992 | locus YDL134C, strain PPH21, hits give low values 0.989 | locus YDL185W, strain tfp1, hits give low values 0.976 | locus YDL192W, strain arf1, hits give low values 0.975 | locus YDR001C, strain nth1, hits give low values 0.979 | locus YDR069C, strain doa4, hits give low values 0.963 | locus YDR101C, strain arx1, hits give low values 0.994 | locus YDR137W, strain rgp1, hits give low values 0.991 | locus YDR150W, strain NUM1, hits give low values 1 | locus YDR159W, strain sac3, hits give low values 0.931 | locus YDR162C, strain NBP2, hits give low values 1.02 | locus YDR195W, strain ref2 0.927 | locus YDR297W, strain sur2, hits give low values 0.988 | locus YDR318W, strain mcm21, hits give low values 0.962 | locus YDR334W, strain swr1, hits give low values 0.95 | locus YDR335W, strain msn5, hits give low values 0.973 | locus YDR388W, hits give low values 0.991 | locus YDR392W, strain spt3, hits give low values 0.956 | locus YDR502C, strain sam2, hits give low values 0.994 | locus YEL003W, strain gim4, hits give low values 0.987 | locus YEL037C, strain rad23, hits give low values 0.984 | locus YEL061C, strain CIN8 (second series), hits give low values 0.98 | locus YEL061C, strain CIN8, hits give low values 0.998 | locus YER015W, strain faa2, hits give low values 0.993 | locus YER016W, strain bim1, hits give low values 1.01 | locus YER110C, hits give low values 0.975 | locus YER111C, strain swi4, hits give low values 0.993 | locus YER155C, strain BEM2 (second series), hits give low values 0.97 | locus YER155C, strain BEM2, hits give low values 0.982 | locus YER167W, strain BCK2, hits give low values 0.967 | locus YFR010W, strain ubp6, hits give low values 0.947 | locus YGL078C, strain dbp3, hits give low values 0.99 | locus YGL086W, strain mad1, hits give low values 0.974 | locus YGL167C, strain pmr1, hits give low values 0.968 | locus YGL173C, strain kem1, hits give low values 0.948 | locus YGL227W, strain vid30, hits give low values 1.01 | locus YGL240W, strain doc1, hits give low values 0.948 | locus YGL248W, strain PDE1, hits give low values 0.987 | locus YGL253W, strain hxk2, hits give low values 0.966 | locus YGR078C, strain PAC10, hits give low values 1.01 | locus YGR135W, strain pre9, hits give low values 1 | locus YGR229C, strain SMI1, hits give low values 1 | locus YGR252W, strain gcn5, hits give low values 0.922 | locus YHR013C, strain ard1, hits give low values 0.995 | locus YHR027C, strain rpn1, hits give low values 0.972 | locus YHR030C, strain SLT2, hits give low values 0.983 and 0.997 | locus YHR079C, strain IRE1 (second series), hits give low values 0.968 | locus YHR079C, strain IRE1, hits give low values 0.997 | locus YHR094C, strain hxt1, hits give low values 0.978 | locus YHR129C, strain ARP1, hits give low values 0.99 | locus YHR142W, strain chs7, hits give low values 0.977 | locus YHR200W, strain rpn10, hits give low values 0.97 | locus YIL066C, strain RNR3, hits give low values 0.991 | locus YIL073C, strain SPO22, hits give low values 0.955 | locus YIL125W, strain kgd1, hits give low values 0.998 | locus YIR030C, strain dcg1, hits give low values 0.981 | locus YJL092W, strain hpr5, hits give low values 0.995 | locus YJL095W, strain BCK1 (second series), hits give low values 0.997 | locus YJL095W, strain BCK1, hits give low values 1.02 and 0.994 | locus YJL115W, strain asf1, hits give low values 0.992 | locus YJL129C, strain trk1, hits give low values 0.995 | locus YJL134W, strain LCB3, hits give low values 0.99 | locus YJL154C, strain vps35, hits give low values 0.992 | locus YJL164C, strain tpk1, hits give low values 0.972 | locus YJL166W, strain qcr8, hits give low values 0.941 | locus YJL168C, strain set2, hits give low values 0.985 | locus YJL187C, strain SWE1 (second series), hits give low values 1 | locus YJR043C, strain POL32, hits give low values 0.979 | locus YJR066W, strain TOR1, hits give low values 0.946 | locus YJR075W, strain HOC1, hits give low values 1.05
